Assay results: PubChem BioAssay (NCATS)
Results filed as inconclusive are left out. Values without a mark were called inactive. The call rests on the fitted dose curve; in most records, active means well fitted cell-killing curve with a large enough effect; inconclusive means small, poorly fitted or top-dose-only effect, or effect the other way; inactive means flat fitted curve, though single readings scatter.

experiment: MultiTox-Fluor Cytotoxicity Assay - LYMP1-001 - Dead Cells (AID 946); settings: LYMP1-001 lymphoblastoid cells, dead-cell protease fluorescence; series mostly up to 92.2 µM; cytotoxicity (dead cells): at the top concentration;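 further: cells exposed to compound for 16 h; 0% = DMSO and 100% = tetraoctylammonium bromide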
From the text: NIH Chemical Genomics Center [NCGC]
NIH Molecular Libraries Screening Centers Network [MLSCN]
National Institutes of Environmental Health Sciences [NIEHS]
National Toxicology Program [NTP]
We have developed a 1536-well cell-based assay for quantitative high throughput screening (qHTS) against a number of cell lines to determine in vitro cytotoxicity of small molecules. This particular assay uses a human lymphoblastoid cell line (LYMP1-001) purchased from Coriell Institute for Medical Research.
NCGC Assay Protocol Summary:
The MultiTox-Fluor Cytotoxicity Assay (Promega) is a homogeneous method to simultaneously measure the relative number of live and dead cells in culture by detecting changes in cell membrane integrity. There are two fluorogenic peptide substrates in the assay reagent. Viable cells are determined when the cell-permeant substrate (GF-AFC) enters the cell and is cleaved by protease from live cells resulting in liberated fluorophore. This live-cell protease activity restricted to viable cells is proportional to cell number. The dead cells are determined by using fluorogenic cell-impermeant peptide substrate (bis-AAF-R110) which cleaved by dead cell proteases leaking from damaged cell membrane.
Using the MultiTox-Fluor Cytotoxicity Assay, the relative number of dead cells was measured in the lymphoblastoid cell line with complete culture medium following compound treatment for 16 hours. The assay was performed in opaque black Kalypsys 1536-well plates. In the screen, tetraoctylammonium bromide was used as positive control. Library compounds were measured for their ability to cause acute toxicity in the cell line, as reflected by an increase in dead cell protease activity, in a concentration-dependent manner. Data were normalized to the controls for basal activity (DMSO only) and 100% stimulation (15 uM tetraoctylammonium bromide). AC50 values were determined from concentration-response data modeled with the standard Hill equation.
qHTS protocol for MultiTox-Fluor Cytotoxicity assay
[Step] [Parameter] [Value] [Description]
1. Reagent; 5 uL; 2500 lymphoblastoid cells/well
2. Time; 5 hr; 37 C incubation
4. Controls; 23 nL; Tetraoctylammonium bromide 6.4pM to 92 uM
5. Time; 16 hr; 37 C incubation
6. Reagent; 5 uL; MuliTox-Fluor Assay reagent
7. Time; 60 min; Room Temperature
8. Detection; dead-cell fluorescence (Ex/Em=485/520); EnVision plate reader
Keywords: cytotoxicity, lymphoblastoid cell line, fluorescence, NTPHTS, NTPHTS_NCGC, NIEHS, EPA, DSSTox, MLSMR, MLSCN, NIH Roadmap, qHTS, NCGC

Compound | cytotoxicity (dead cells) [%]
Cc1cnc[nH]1 | 7.75
CC(C)Br | 19.8
Oc1cccc(Cl)c1 | 2.54
Oc1ccc(Cl)c(Cl)c1 | 20.3
CC(C)CC(C)N (stereo not given) | 1.99
Oc1cc(Cl)ccc1Cl | 0.363
C=CC(=O)OCCN(C)C | 4.21
Cc1cc(Cl)ccc1O | -16.1
CCN(CC)N=O | 3.98
ClCCCCl | 8.3
Oc1cc(Cl)c(Cl)c(Cl)c1Cl | -11.3
CN(C)N=O | -7.76
O=C(O)CCl | 9.79
C=CC=O | 2.35
Nn1cnnc1 | 12.2
ClC(Br)Br | 3.22
CCCCCC[N+](=O)[O-] | 6.22
CN(C)c1ccc(N(C)C)cc1 | 3.41
CCOC(=O)CBr | -12.6
C=C(C)CCl | -5.34

Compound | cytotoxicity (dead cells) [%]
FC(Cl)(Cl)Cl | -6.36
c1ccc2c(c1)CCNC2 | -11.5
CC(C)(C)OOC(=O)c1ccccc1 | -7.91
OCCOCCO | -5.25
Nc1ccc2ccccc2c1 | 11.6
CCC(Cl)[N+](=O)[O-] (stereo not given) | -5.88
CC(C)OS(C)(=O)=O | 1.65
CN(C)c1ccc(N)cc1 | 8.73
ClCC(Cl)CCl | -4.52
CC(C)OC(=O)Cc1ccccc1 | -4.72
Cc1ccc2c(C)cccc2c1 | -26
c1ccc(Nc2ccc(Nc3ccccc3)cc2)cc1 | -0.954
CN(C)C(=O)Nc1cccc(C(F)(F)F)c1 | -2.6
ClP(Cl)(Cl)(Cl)Cl | 4.8
Nc1ccc(-c2ccc(N)c(Cl)c2)cc1Cl | 27.7
N#CC(O)c1ccccc1 (stereo not given) | -20.7
BrC(Br)Br | -15.3
N#CCCC#N | -3.14
Nc1cc(Cl)cc(C(=O)O)c1Cl | -7.12
Cc1ccc(N)c(N)c1 | 12.4
